Experimental data published in PubChem BioAssay AID588335 (The Scripps Research Institute Molecular Screening Center, 2011).
In all, about 360,000 compounds went through this assay and about 4,500 (1.2%) were called active. Rule as the data show it: active = inhibition above about 30%; inactive = the rest. Only a selection was taken, and actives are over-represented in it overall.

Assay: GDH-TPI coupling enzyme inhibitors, primary screen, artefact control for M. tuberculosis FBA inhibitor project, biochemical, absorbance, full deck (AID 588335);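 also: 0% = DMSO wells and 100% = wells lacking the enzyme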
Conditions: GDH-TPI coupled enzyme counterscreen, NADH absorbance; at 4.8 µM; hits give high values

| Structure (SMILES) | inhibition |
| --- | --- |
| CCc1c(C)nc(N)n2c(SCC(=O)NC3CCCCC3)nnc12 | 0% (inactive) |
| Cc1ccc(OCC(=O)NCCCNC(=O)c2cccnc2)cc1C | -5.28% (inactive) |
| O=C(N/N=C\c1ccc(-c2ccc(Cl)c(Cl)c2)o1)C(=O)N1CCCC1 | 14.3% (inactive) |
| O=C(COC(=O)COc1cc(Cl)c(Cl)cc1Cl)NC1CC1 | 7.02% (inactive) |
| CC(C)(C)c1cc[n+](-c2[nH]c(=O)sc2/C=N/N=C(\[O-])c2ccccc2)cc1 | 32.8% (active) |
| O=c1[nH]c(=S)n(C2CC2)c(O)c1/C=N/N1CCOCC1 | 16.2% (inactive) |
| CCOC(=O)C1(CCOc2ccccc2)CCN(C(=O)c2cncs2)CC1 | 3.14% (inactive) |
| CSc1ccc(-c2c(C#N)c(N)nc3c2c(C)nn3-c2ccccc2)cc1 | 21.3% (inactive) |
| COC(=O)c1ccc(Nc2ncnc3sccc23)cc1 | 8.09% (inactive) |
| O=C(CSc1ccccn1)Nc1nc2c(ccc3ccccc32)s1 | 13.6% (inactive) |
| CCCCn1c(N)c(N(CCC(C)C)C(=O)COC(=O)c2ccc(CC)cc2)c(=O)[nH]c1=O | 9.06% (inactive) |
| O=C1C=C(c2ccnc3cc(Cl)ccc23)C[C@@H](c2ccc3c(c2)OCO3)C1 | 1.34% (inactive) |
| COc1ccccc1CC(=O)Nc1ccc(S(=O)(=O)N2CCCC2)cc1 | 3.02% (inactive) |
| CCN(CC)CCn1c(N)c(S(=O)(=O)c2ccccc2)c2nc3ccccc3nc21 | 31% (active) |
| CCCSc1nc2sc3c(c2c(=O)n1-c1ccc(OC)cc1)CCN(C)C3 | 14.5% (inactive) |
| Cc1nc2ccc(C(=O)N/N=C/c3ccc(O)cc3)cc2[nH]1 | 36.4% (active) |
| CN(CC(=O)NCCc1ccc(S(N)(=O)=O)cc1)CC(=O)Nc1ccc(Cl)cc1 | 2.64% (inactive) |
| Cc1cc(C(=O)N/N=C/c2ccc(O)c([N+](=O)[O-])c2)c(C)n1-c1ccc(F)cc1 | 51.7% (active) |
| COc1ccc(S(=O)(=O)N(C)CC(=O)Nc2ccc3c(c2)OCCO3)cc1OC | 5.05% (inactive) |
| CNC(=S)N/N=C/c1ccc(OCc2ccccc2)c(Br)c1 | 3.82% (inactive) |
| COC(=O)C(C)N=Cc1ccccc1 (configuration not stated) | -1.89% (inactive) |
| Cn1c2ccccc2c2cc(/C=C(\NC(=O)c3ccccc3)C(=O)NCC(=O)O)ccc21 | 35.1% (active) |
| O=C(Nc1ccc(C(=O)O)cc1)/C(=C\c1ccccc1)NC(=O)c1ccc(Br)cc1 | -8.77% (inactive) |
| CCN(CC)CCCNC(=S)N(CCO)Cc1cc2cc3c(cc2[nH]c1=O)OCO3 | 10.3% (inactive) |
| O=C(NNc1ccccc1Cl)C(O)(c1cccc(C(F)(F)F)c1)c1cccc(C(F)(F)F)c1 | 10.2% (inactive) |
| CC1C(=O)N2CCCc3cc(S(=O)(=O)NCc4ccc(F)cc4)cc1c32 (configuration not stated) | 6.01% (inactive) |
| O=C(NCCCO)/C(=C\C=C\c1ccccc1)NC(=O)c1ccccc1Cl | 34.7% (active) |
